In PubChem BioAssay AID1851 (National Center for Advancing Translational Sciences (NCATS), 2009):
Hit rate of the full screen: of about 16,000 compounds, about 4,000 (25%) were called active. About 26% were inconclusive and are not listed. Calls follow the shape of the dose curve; as a rule, active = well fitted curve in the direction sought with a large enough effect; inconclusive = small, poorly fitted or top-dose-only effect, or effect the other way; inactive = no such curve, though single readings can be large or run the other way. The list is a sample of the results.

target: Cytochrome P450 2C9 (Homo sapiens) (UniProt P11712); assay: Cytochrome panel assay with activity outcomes; conditions: recombinant CYP, pro-luciferin dealkylation, luminescence, p450-cyp2c9; series mostly up to 57.1 µM; activity, negative = inhibition: at the top concentration
Sequence (P11712 whole entry, looked up): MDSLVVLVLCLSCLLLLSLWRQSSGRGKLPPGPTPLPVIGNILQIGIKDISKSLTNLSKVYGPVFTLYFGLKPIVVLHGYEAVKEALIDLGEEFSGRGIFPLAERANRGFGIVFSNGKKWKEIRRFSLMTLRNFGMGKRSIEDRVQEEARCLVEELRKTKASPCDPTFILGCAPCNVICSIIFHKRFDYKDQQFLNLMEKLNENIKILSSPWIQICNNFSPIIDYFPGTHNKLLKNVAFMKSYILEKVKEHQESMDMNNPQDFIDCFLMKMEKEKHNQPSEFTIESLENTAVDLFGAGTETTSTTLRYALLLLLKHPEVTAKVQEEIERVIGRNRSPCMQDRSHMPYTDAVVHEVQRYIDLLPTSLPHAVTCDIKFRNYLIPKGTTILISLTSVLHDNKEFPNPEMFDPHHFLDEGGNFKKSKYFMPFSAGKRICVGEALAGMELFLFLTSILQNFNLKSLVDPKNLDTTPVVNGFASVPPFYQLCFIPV
% is scaled to controls: 0 for no effect and ±100 for the full control effect.

Compound	activity, negative = inhibition	AC50
O=C1Nc2ccc(F)cc2C12Nc1ccccc1-c1nnc(SCc3ccccc3F)nc1O2 (centres undefined)		2 µM (active)
COc1ccc2nccc(SCC(=O)O)c2c1	-6.85% [at 11.4 µM] (inactive)	
Cc1cnc(CNc2ncncc2-c2ccc3c(c2)OCO3)cn1	15.7% [at 2.29 µM] (inactive)	
O=C(O)C[C@@H](C(=O)O)C1c2ccccc2-c2ccccc21	-12.1% [at 11.4 µM] (inactive)	
CCc1ccc(OCC(=O)NNC(=O)CSc2ncnc3sc(C)c(C)c23)cc1	13.8% (inactive)	
N#C/C(=C\Nc1ccccn1)C(=O)C1CC1	2.34% [at 11.4 µM] (inactive)	
CCNc1ncc2nc(-c3cccc(C#N)c3)c(=O)n(CCC#N)c2n1		inactive
Cc1ccc2nc(-c3cccnc3)oc2c1		25.1 µM (active)
Cc1ccc(-c2nc3ccccc3s2)cc1NC(=S)NC(=O)c1ccccc1		3.55 µM (active)
CC1=CC(C)(C)Nc2ccc(CSc3ccccc3)cc21		0.2 µM (active)
Cc1cc2nc(C3CCCN(C(=S)Nc4ccccc4)C3)[nH]c2cc1C (centres undefined)	-19% (inactive)	
COc1cccc(-c2nnc3n2N=C(C(C)(C)C)CS3)c1		17.8 µM (active)
O=C(O)c1c[nH]c2c(ccc3[nH]cc(C(=O)O)c(=O)c32)c1=O	12.3% [at 11.4 µM] (inactive)	
COc1ccc(-c2nc3cnc(N4CCN(C)CC4)nc3n(C3CC3)c2=O)cc1	-12.7% (inactive)	
CC(=O)[C@@H](C)CCO[C@@]1(C)OCC[C@@H]1C	-15.7% [at 11.4 µM] (inactive)	
COc1ccc(NC(=O)N2CCCC3(CCN(C(=O)c4cc(C(F)(F)F)cc(C(F)(F)F)c4)CC3)C2)cc1	6.55% (inactive)	
Cc1ccnc(N)c1	28.1% (inactive)	
COc1ccc(CN(CCC#N)C(=S)NC(=O)c2ccccc2)cc1		0.631 µM (active)
Cc1noc(C)c1-c1ccc2ncnc(NCc3ccccc3)c2c1	-8.92% [at 2.29 µM] (inactive)	
CO[C@H]1COC(=O)C/C=C\[C@@H](C)[C@H](OC)COC(=O)[C@H]2CCCN2C(=O)C/C=C\[C@@H]1C	12.3% [at 11.4 µM] (inactive)	

Compound	activity, negative = inhibition	AC50
COc1ccc(-c2cc(C(=O)Nc3nc4c(C)cccc4s3)c3ccccc3n2)cc1OC		2.51 µM (active)
COc1ccc(Nc2nnc(-c3ccc(N4CCOCC4)c([N+](=O)[O-])c3)c3ccccc23)cc1		3.16 µM (active)
N[C@@H](CSS(=O)(=O)O)C(=O)O		12.6 µM (active)
CS[C@@H](CC(=O)O)C(=O)O	-8.91% [at 11.4 µM] (inactive)	
COc1cc2c(cc1OC)C(C(=O)N1CCOCC1)C(c1cccs1)N(C)C2=O (centres undefined)	13.6% (inactive)	
O=C(Nc1ccccc1C(=O)NCC1CCCO1)c1ccc(Cl)cc1Cl (centres undefined)		10 µM (active)
CCOC(=O)CC1C(=O)NCCN1S(=O)(=O)c1ccc(Cl)c(Cl)c1 (centres undefined)	149% (inactive)	
Cn1c(/C=N/NC(=O)c2ccccc2Br)nc2ccccc21		2 µM (active)
O=C(Cn1cnc([N+](=O)[O-])c1)NCc1ccc(F)cc1		inactive
Cc1cccc(NC(=O)c2cc(N3C(=O)CCC3=O)ccc2Cl)n1	-2.27% (inactive)	
C[C@@H]1CN(CCCn2c3ccccc3c3ccccc32)C[C@H](C)N1		12.6 µM (active)
CN(C)c1ccc(C(c2ccc(N(C)C)cc2)c2ccc([N+](=O)[O-])cc2)cc1	-7.57% [at 11.4 µM] (inactive)	
C[C@@H](CSC(=N)N)C(N)=O	-9.17% [at 11.4 µM] (inactive)	
Cn1nc(C(F)(F)F)c(C(=O)Nc2ccc(F)cc2F)c1Sc1cccc(C(F)(F)F)c1		1.58 µM (active)
CN(C)C(=O)c1ccc(-c2ccc3ncnc(NCc4cccs4)c3c2)cc1	8.22% [at 2.29 µM] (inactive)	
COc1ccc(NC(=O)COC(=O)Cn2c(C)nc3ccccc32)cc1OC	-22.4% (inactive)	
COc1ccc(C(C(=O)NC2CCCC2)N(Cc2ccc(F)cc2)C(=O)c2ccn[nH]2)cc1OC (centres undefined)	-29.6% (inactive)	
CC(=O)c1sc(N)c(C(=O)OC(C)C)c1C		10 µM (active)
COCC(=O)N1CCC2(CC1)CN(C(=O)Nc1ccccc1)C2		1.58 µM (active)
Cc1cc(C)c(S(=O)(=O)N2CCCCC2)c(C)c1N(C)S(=O)(=O)c1ccccc1		2 µM (active)

Compound	activity, negative = inhibition	AC50
O=C(O)CC[C@@H](NC(=O)c1ccccc1C(=O)O)C(=O)O	17% (inactive)	
O=C(NNc1cccc(Cl)n1)Nc1ccccc1Cl	2.18% (inactive)	
CCOc1cc(C2NN=C(c3ccccc3)S2)ccc1OCc1ccccc1Cl (centres undefined)		8.91 µM (active)
CC(C)CO/N=C1/C[C@@H](O)[C@@H](O)[C@@H]2[C@@H]3C(=O)N(Cc4ccc5c(c4)OCO5)C(=O)[C@H]3CC[C@H]12	-12.4% [at 11.4 µM] (inactive)	
Cc1c(Br)c([N+](=O)[O-])nn1C(C)C(=O)Nc1nccs1 (centres undefined)		3.55 µM (active)
CN(C)Cc1ccccc1-c1nccc(NC2CC2)n1	5.88% [at 2.29 µM] (inactive)	
CC(O)(P(=O)(O)O)P(=O)(O)O	-5.54% [at 25.6 µM] (inactive)	
O=C(COC(=O)c1cccnc1Nc1cccc(C(F)(F)F)c1)NCc1ccc2c(c1)OCO2		3.55 µM (active)
Cc1cc(N2CCN(C)CC2)nc2ccc(NC(=O)CCC(=O)NCc3ccco3)cc12	14.6% (inactive)	
CC1=NN(C(=O)c2ccncc2)C(=O)[C@@H]1N=Nc1ccc2ccccc2c1	-11.2% [at 11.4 µM] (inactive)	
COc1cc(OC)cc(C(=O)NC(=S)NCCc2ccccc2)c1		2.82 µM (active)
CCc1ccccc1N1C(=O)c2cccc3c(N4CCOCC4)c([N+](=O)[O-])cc(c23)C1=O		15.8 µM (active)
N[C@@H](C(=O)O)c1cc(O)ccc1Cl	24.1% (inactive)	
COCCNC(=O)COc1ccc(Oc2ccccc2)cc1		0.316 µM (active)
Fc1cccc(F)c1C(Nc1nncs1)Nc1nncs1	-6.71% [at 11.4 µM] (inactive)	
CN(CC(=O)Nc1ccc(F)c(F)c1)S(=O)(=O)c1cccc2nsnc12		0.355 µM (active)
Cc1ccccc1Cn1nc(C)c(NC(=O)c2sc3ccccc3c2Cl)c1C		7.08 µM (active)
OCCN1CCN(CCC=C2c3ccccc3Sc3ccc(Cl)cc32)CC1	-0.458% [at 25.6 µM] (inactive)	
Nc1ccccc1C(=O)/C=C\c1ccc2c(c1)OCO2	-29.2% [at 11.4 µM] (inactive)	
